From PubChem BioAssay
PLK1 PBD block – inhibitors of human PLK1 polo-box domain binding | P53350 | Plk1 PBD binding of FITC phosphopeptide, fluorescence polarization | Potency, µM, without a hit: max response, negative = inhibition, usual class: inhibitors | actives 2.8% (n = 360,000) | AID 720504; further: series mostly up to about 57 µM; nearly all actives have a fitted effect of over 65% in size
Target sequence (P53350 whole entry, looked up, the tested form may be a part): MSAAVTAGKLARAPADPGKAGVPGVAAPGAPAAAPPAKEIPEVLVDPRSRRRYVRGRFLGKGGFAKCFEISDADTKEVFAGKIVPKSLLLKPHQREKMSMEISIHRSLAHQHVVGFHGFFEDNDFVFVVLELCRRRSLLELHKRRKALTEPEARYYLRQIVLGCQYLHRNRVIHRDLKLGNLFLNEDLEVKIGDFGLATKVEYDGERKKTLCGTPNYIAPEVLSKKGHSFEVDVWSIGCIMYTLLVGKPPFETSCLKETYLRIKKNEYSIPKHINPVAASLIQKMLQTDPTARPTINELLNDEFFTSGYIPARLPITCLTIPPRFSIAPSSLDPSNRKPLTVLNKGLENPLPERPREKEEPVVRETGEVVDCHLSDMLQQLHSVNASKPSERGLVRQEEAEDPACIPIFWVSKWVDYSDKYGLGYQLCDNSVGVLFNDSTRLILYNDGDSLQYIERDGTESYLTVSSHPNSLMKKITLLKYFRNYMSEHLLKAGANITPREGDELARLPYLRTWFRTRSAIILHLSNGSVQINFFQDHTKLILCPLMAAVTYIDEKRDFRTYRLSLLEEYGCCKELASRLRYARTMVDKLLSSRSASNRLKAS
VDR inhibitor – vitamin D3 receptor (human) inhibition; P11473; VDR-SRC2-3 peptide fluorescence polarization, 2 h; Potency, µM, without a hit: max response, negative = inhibition, actives largely listed as inhibitors; actives 0.93% (n = 400,000)
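Reagent solutions, kept cold and dark, are dispensed first; compounds are then pinned in at 23 nl, plates briefly spun, and incubated 2 h at ambient temperature. Inhibition of VDR–SRC2-3 peptide binding is read by fluorescence polarization.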
ALOX12 inh – ALOX12 (human) lipoxygenase inhibition; P18054; purified 12hLO, xylenol orange hydroperoxide absorbance; Potency, µM (series often up to 108 µM), for inactives: at the top dose activity change, negative = inhibition, usual class: inhibitors; actives 1.1% (n = 580,000); AID 1671190
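Purified human 12hLO (150 nM final) in 25 mM Hepes, 0.01% Triton X-100, pH 7.0 was preincubated 15 min at room temperature with compound. Then 40 uM arachidonic acid was added, 30 min. Hydroperoxide was read by Fe-XO absorbance ratio 573/405 nm.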
Sfp PPTase inh – Sfp phosphopantetheinyl transferase inhibition | Q9F4F7 | actives 3.5% (n = 310,000) | Potency, µM, inactives show largest response in the series, negative = inhibition, actives largely listed as inhibitors | AID 1490 | Biochemical Sfp PPTase activity, qHTS;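 further: the enzyme is Sfp with the accession as filed and its product quenches rhodamine fluorescence; 0% = enzyme reaction without inhibitor and -100% = no enzyme wells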
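Fluorescence-quenching assay: 15 nM Sfp-PPTase preincubated 15 min at room temperature with compound, then 5 uM rhodamine-CoA and 12.5 uM BHQ-2-labelled YbbR peptide added. Fluorescence (ex 525/em 598 nm) read at start and after 30 min; difference gives rate.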
An asterisk follows results filed as active; u = inconclusive; x = not tested or not shown; ! = not active in a repeat; [ ] = remark or other dose. Compounds with a hit are over-represented: about 4.2% of the library has one in this group of screens. The call rests on the fitted dose curve; in most records, active means well fitted curve in the direction sought with a large enough effect; inconclusive means small, poorly fitted or top-dose-only effect, or another doubt; inactive means no such curve, though single readings can be large; an effect the other way counts as inactive or inconclusive. Unless noted, on the % scale 0 is the no-effect control and ±100 the full control effect; potency means the concentration at half of the fitted maximal effect.

SMILES | PLK1 PBD block | VDR inhibitor | ALOX12 inh | Sfp PPTase inh
CSCC[C@H](NC(=O)c1ccc(Br)o1)c1nnc2ccccn12 | 11µM* | u | 7% | 17%
O=C(Nc1ccc(Cl)c([N+](=O)[O-])c1)ONC1=NCCCCC1 | 27µM* | -8% | 2% | 12%
Cc1ccc(NC(=O)CCN2CCN(C/C=C/c3ccccc3)CC2)cc1C | -4% | -7% | u | 89µM*
CC(C)CC(=O)Nc1cccc(-c2nc3ccccc3[nH]2)c1 | 27µM* | u | -14% | 15%
O=C(c1ccsc1)N(Cc1ccco1)C1CC1 | x | x | 35µM* | x
Cc1ccc2cc(CN(c3cccc(C)c3C)S(=O)(=O)c3ccccc3)c(=O)[nH]c2c1 | -16% | -18% | -8% | 9%
O=C(Nc1nc(-c2ccncc2)cs1)c1cccc(S(=O)(=O)N2CCOCC2)c1 | x | x | -10% | x
Cc1ccccc1CN1CCN(C(=O)c2cccc3ccccc23)CC1 | 4% | -9% | 2.8µM* | -28%
COC(=O)c1ccc(CSc2n[nH]c(=S)s2)o1 | u | -1% | 16µM* | -27%
C=C(C)C1CC=C(C)/C(=N\NC(=S)Nc2ccc(C)cc2)C1 (configuration not stated) | -5% | 11% | 22µM* | 8%
N#C/C(=C/c1ccc(OC(F)F)cc1)C(N)=S | x | x | 32µM* | x
O=C(O)CCNC(=O)C(F)(F)C(F)(F)C(F)(F)C(F)(F)C(F)(F)C(F)(F)F | x | x | 11µM* | x
CCCSC1=N/C(=C/c2ccsc2)C(=O)N1c1ccccc1 | -10% | 18% | -6% | -27%
N#Cc1c(-c2ccco2)nc(SCc2ccc(F)cc2)[nH]c1=O | 24µM* | -10% | -28%[57.4 µM] | 10%
Cc1ccc(C(=O)NC(=S)/C=C2\N(C)c3ccccc3C2(C)C)cc1 | u | 6% | 10µM* | u
CCNC(=S)N/N=C/c1cccc(/C=N/NC(=S)NCC)c1 | -15% | -4% | -7% | 40µM*
CCCSc1nc2c([nH]1)c(=O)n(C)c(=S)n2C | -1% | 3% | u | x
O=C1S/C(=C\c2ccc(O)c([N+](=O)[O-])c2)C(=O)N1Cc1cccc([N+](=O)[O-])c1 | 24µM* | -28% | u | -29%
CC1(C(=O)NCCCn2ccnc2)CCc2cnc(NCc3ccccc3)nc21 (configuration not stated) | x | x | 11%[176 µM] | x
CC1=CC(C)(C)N2C(=O)C(=Nc3ccc(O)cc3)c3cccc1c32 | 4.7µM* | u | u | u
Cc1cccc(OCC(=O)NNC(=O)CCCCC(=O)NNC(=O)COc2cccc(C)c2)c1 | -7% | 11% | 0% | 9%
Cc1cc(F)c(F)c(C(=O)N2CCCCC2C)c1Cl (configuration not stated) | 0% | -8% | 1% | 15%
Cc1nn(-c2cccc(Cl)c2)c2nc(-c3ccco3)cc(C(=O)O)c12 | 6% | -12% | 40µM* | 28µM*
O=C(NCCOc1ccccc1Cl)C(=O)NCCOc1ccccc1Cl | -1% | -16% | -16% | 8%
Cc1cccc(C)c1OCC1CNC(=O)O1 (configuration not stated) | 27µM* | -13% | 0% | 17%
SMILES | PLK1 PBD block | VDR inhibitor | ALOX12 inh | Sfp PPTase inh
O=C(Cc1ccc(Br)cc1)Nc1cccc(S(=O)(=O)N2CCOCC2)c1 | 0% | 6% | 167% | x
O=C(CN1C(=O)/C(=C2/SC(=S)N(CCS(=O)(=O)O)C2=O)c2ccccc21)Nc1cccc(Br)c1 | 27µM* | u | u | x
COc1ccc(C(=O)Cn2c(Br)nc3c2c(=O)n(C)c(=O)n3C)cc1OC | -6% | -5% | 0% | -24%
CCN1CCN(C(=O)c2ccccc2NC(=O)c2ccc(Cl)cc2)CC1 | -1% | 22% | 94% | 14%
CCOC(=O)C(C)Sc1nc(=O)n2cc(C)ccc2n1 (configuration not stated) | -2% | 5% | -7% | 15%
Fc1ccc(/C=N/n2cnn(Cc3ccccc3Cl)c2=S)cc1 | 24µM* | u | -27% | 50µM*
CC(=O)N1CCc2cc(C(=O)CN3CCN(C(=O)c4ccco4)CC3)ccc21 | -13% | -21% | x | 18µM*
O=C(O)c1cccc(-n2c(O)c(C=C3N=c4ccccc4=N3)sc2=S)c1 | -27% | -12% | -22% | 4%
Cc1ccc(C)c(CSc2nnc(-c3cccnc3)n2N)c1 | -2% | -11% | -6% | -12%
O=c1[nH]c2ccccc2c2ccc(Cl)cc12 | -2% | -20% | u | x
CC1=CC(=C2C(=O)c3ccccc3C2=O)C=C(C)N1Cc1ccco1 | -17% | -15% | u | 45µM*
Cc1ccc(-c2nc3c(C)cc(Br)cn3c2Cc2ccccc2C(F)(F)F)cc1 | x | x | -70% | x
Oc1ccccc1Nc1nc(-c2ccccc2O)nc2ccccc12 | 2% | -1% | 0% | 5%
COCc1cn([C@H]2CO[C@H]3[C@@H]2OC[C@H]3OC)nn1 | x | x | 21%[176 µM] | x
O=C(CCSCc1cccc(F)c1)NCc1ccc(F)cc1 | 7.5µM* | u | u | -1%
Cc1cc(NC(=O)CSc2nnc(Nc3ccccc3)s2)no1 | -11% | -16% | -7% | 4%
CCOC(=O)C1=C(C)OC(N)=C(C#N)C1c1ccccc1 (configuration not stated) | -9% | -23% | -18% | 3%
COc1cc(O)c2c(c1)OC(c1ccc(O)cc1)CC2=O (configuration not stated) | -9% | 50µM* | u | -1%
COc1cc(/C=N/NC(N)=O)ccc1OC(=O)c1ccc(C)cc1 | x | x | x | 17%
CCCCCc1cc(=O)oc2c(C(CCN3CCCCC3)c3cc(OC)c(OC)c(OC)c3)c(OC)cc(OC)c12 (configuration not stated) | 2% | 7% | u | 79µM*
Cc1ccc(C(C(=O)NC2CCCC2)N(C(=O)Cc2cccs2)c2cccc(C)c2C)o1 (configuration not stated) | -8% | 4% | -1% | -7%
COc1ccccc1NC(=O)Cc1nnc(SCC(=O)Nc2ccccc2F)n1C | 12µM* | u | 6% | 10%
COC(=O)CSc1nc(N2CCCCC2)c2c(c1C#N)CCCC2 | 24µM* | -11% | 0% | u
O=C(Cn1cc(C(=O)C2CCCCC2)c2ccccc21)NCC1CCCO1 (configuration not stated) | 7% | -8% | 8% | 3%
CCOc1ccc(S(=O)(=O)N2CCN(C3CC(=O)N(c4cccc(C(C)=O)c4)C3=O)CC2)cc1 (configuration not stated) | 4% | 5% | -23% | x
COc1ccc(NC(=S)NCCc2ccccc2OC)c(OC)c1 | -15% | 3% | -28% | 89µM*
COC(=O)C1CN(Cc2cn(Cc3ccc(C)cc3)nn2)CCS(=O)(=O)N1Cc1ccc(C)cc1 (configuration not stated) | x | x | 16µM* | x
CC(C)(C)Cc1nnc(NS(=O)(=O)c2ccccc2)s1 | 27µM* | -13% | -12% | -3%
Cc1ccc(NC(=S)Nc2cccc(-c3n[nH]c(=S)o3)c2)cc1 | u | -10% | 0% | 50µM*
